Only some compounds are listed: those with a hit (about 32% of all), similar ones and a draw of the others.
PostGolgi yeast: growth inhibition of a yeast mutant, post-Golgi transport screen. actives 0.9% (n = 98,000). post-Golgi transport phenotypic cell assay. inhibition, % at 10 µM;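 further: yeast cells grown in 1536-well plates; yeast grown about 18 h at 30C before absorbance read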
CYP2C9 inhib: human CYP2C9 inhibition; P11712; CYP2C9 Supersomes, luciferin-H conversion, luminescence; inhibition, % at 5 µM; actives 20% (n = 96,000); AID 777;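 active means blocking of liver enzyme CYP2C9 beyond about 50% at 5 µM, limit read from the data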
Target sequence (P11712 whole entry, looked up): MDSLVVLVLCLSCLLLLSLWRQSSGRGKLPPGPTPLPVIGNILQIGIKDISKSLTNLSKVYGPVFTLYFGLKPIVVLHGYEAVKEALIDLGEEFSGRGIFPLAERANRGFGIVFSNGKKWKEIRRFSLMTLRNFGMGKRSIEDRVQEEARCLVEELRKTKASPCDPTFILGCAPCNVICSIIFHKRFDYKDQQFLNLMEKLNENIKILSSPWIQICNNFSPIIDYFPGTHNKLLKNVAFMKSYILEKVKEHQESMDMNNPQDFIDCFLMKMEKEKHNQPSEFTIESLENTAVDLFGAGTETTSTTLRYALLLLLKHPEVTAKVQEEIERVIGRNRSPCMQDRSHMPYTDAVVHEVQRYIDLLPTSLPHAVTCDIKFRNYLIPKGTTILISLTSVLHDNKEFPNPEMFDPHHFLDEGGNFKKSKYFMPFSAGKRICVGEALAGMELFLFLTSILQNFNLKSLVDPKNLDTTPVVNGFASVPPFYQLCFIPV
CYP2C19 activ: cytochrome P450 2C19 (human) activation; P33261; recombinant CYP2C19, luciferin-H EGE luminescence; active compounds read high; 0 = fully inhibited enzyme, 1 = untreated enzyme; activation factor at 5 µM; 96,000 tested, under 10 active;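 active means activation factor of at least 2 at 5 µM in the primary screen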;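 further: 0 = wells with 2.5 mM tranylcypromine and 1 = vehicle-only wells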
PostGolgi ctrl: yeast control strain growth, post-Golgi counter-screen; efflux-deficient yeast background strain, growth absorbance A615, 16 h; inhibition, % at 10 µM; actives 5% (n = 98,000); AID 738
CYP2C9 activ: activators of human CYP2C9. P11712. recombinant CYP2C9, luciferin-H conversion, luminescence; active compounds read high; factor 1 = untreated enzyme, 0 = blocked. activation factor at 5 µM. actives 1.4% (n = 96,000);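 active means activation factor of 2 or more for CYP2C9 at a 5 µM dose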;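 further: 0 = sulfaphenazole-blocked wells and 1 = vehicle-only wells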
CYP2C19 inh: human CYP2C19 inhibition; CYP2C19 Supersomes, luciferin-H EGE luminescence, 30 min; actives 21% (n = 96,000); AID 778; P33261; inhibition, % at 5 µM;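 active means CYP2C19 inhibition above a set limit at 5 µM in the primary screen, cut at about 50% in these data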;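 further: plate controls were negative control wells for no effect and 2.5 mM tranylcypromine positive control for full effect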
The depositor's hits bear a star; · = no result shown. Unless noted, no stated cut-off is given here; in the data, active means inhibition above about 30%; inactive means the rest.

SMILES | PostGolgi yeast | CYP2C9 inhib | CYP2C19 activ | PostGolgi ctrl | CYP2C9 activ | CYP2C19 inh
Cc1ccc(NC(=O)c2ccccc2)cc1OC(=O)c1ccccc1 | -3.0 | 21.0 | 0.7 | 10.1 | 0.8 | 33.3
CC(C)C(=O)Nc1ccc(NC(=O)c2cccnc2)cn1 | -2.4 | -23.1 | 0.8 | -2.2 | 1.2 | 18.3
CCC(Oc1ccccc1)C(=O)Nc1nnc(C(F)(F)F)s1 (stereo not given) | 8.4 | 96.7* | 0.8 | 48.2* | 0 | 15.6
Cc1cccc(OCCSc2cc(C)nc(N)n2)c1 | 18.0 | -8.4 | 0.4 | 11.6 | 1.1 | 55.1*
COC(=O)c1ccc(CSc2nc3ccccc3s2)o1 | 14.7 | 42.4 | 0.1 | 11.7 | 0.6 | 94.7*
CC(C)c1cc(C(=O)O)n(-c2ccccc2)n1 | -0.4 | -2.0 | 1.1 | 9.1 | 1 | -10.8
Cc1cc(S(=O)(=O)N2CCC(NC(=O)C34CC5CC(CC(C5)C3)C4)CC2)ccc1-n1cnnn1 | 1.9 | 4.0 | 0.8 | 26.7 | 1 | 17.4
CCOC(=O)Cn1c(=O)c(-c2ccccc2NC)nc2ccccc21 | 1.8 | -16.2 | 0.9 | 5.7 | 1.2 | 10.1
COc1ccccc1NC(=O)C(=O)NNC(=O)c1ccco1 | 8.3 | -11.3 | 1 | 3.2 | 1.1 | -3.5
CCCn1nc(C(=O)NCC(C)(C)N2CCOCC2)c2ccccc2c1=O | 10.8 | -2.1 | 0.9 | 17.0 | 1 | 12.8
CNS(=O)(=O)c1cnccc1N1CCN(c2cccc(C(F)(F)F)c2)CC1 | 13.0 | 47.4 | 0.2 | 28.4 | 0.5 | 77.1*
COc1cccc(Nc2nc(-c3sc(NC(=O)CC(C)C)nc3C)cs2)c1 | 17.4 | 85.6* | 0.2 | -7.0 | 0.1 | 83.7*
O=C(CN1C(=O)CCS(=O)(=O)c2ccccc21)Nc1ccc2c(c1)OCCO2 | 3.7 | · | · | -1.8 | · | ·
COCCNC(=O)Cn1cnc2ccc(S(=O)(=O)N3CCC(C)CC3)cc2c1=O | 1.1 | 10.3 | 0.9 | 7.8 | 0.9 | 6.9
CCc1ccc(NC(=O)Cn2c(=O)oc3cc(S(=O)(=O)N4CCOCC4)ccc32)cc1 | -6.8 | -12.7 | 1.2 | -0.3 | 1.1 | -16.7
Cc1cc2c3c(c1)C1(SCC(=O)N1c1ccc(F)cc1)C(=O)N3C(C)(C)CC2C (stereo not given) | 11.1 | 39.2 | 0.6 | 32.6* | 0.6 | 38.0
CCn1nc(C)c(NC(=O)c2cc(Br)ccc2Cl)c1C | 7.3 | -19.5 | 1.1 | 7.4 | 1.2 | -5.1
Cc1ccccc1-c1nc(CS(=O)CC(=O)NCc2ccccc2)c(C)o1 (stereo not given) | 6.4 | 75.5* | 0.2 | 11.4 | 0.2 | 78.4*
CCCSCCCNC(=O)Cn1cc2c(n1)CCC(C)C2 (stereo not given) | 3.7 | 46.7 | 0.5 | 17.4 | 0.5 | 50.8*
O=C(CCCCCN1C(=O)c2ccccc2C1=O)NC1CCCC1 | -5.2 | 88.7* | 0.2 | 6.1 | 0.1 | 77.9*
COc1ccc(C(=O)N2CCN(c3ccccn3)CC2)cc1 | -2.8 | 20.2 | 0.3 | 2.9 | 0.8 | 67.2*
O=C(CSc1ccc2ccccc2c1)Nc1ccncc1 | 103.2* | 95.3* | 0 | 92.2* | 0 | 96.8*
COCCn1nnnc1C(c1ccc(OC)cc1)N1CCC(C)CC1 (stereo not given) | -4.5 | 3.3 | 0.3 | 9.2 | 1 | 72.6*
Nc1cccc(C(=O)Nc2ccccc2Cl)c1 | 10.3 | -9.8 | 0.9 | 9.9 | 1.1 | 5.5
COC(=O)[C@@H](NC(=O)N1CCN(c2cccc(C(F)(F)F)c2)CC1)C(C)C | 3.1 | -57.5 | 0.5 | -4.9 | 1.6 | 53.1*
CCN(CC)C(=O)CSc1nnc(-c2ccccc2)n1N | 13.4 | 5.0 | 1 | 17.2 | 0.9 | 2.0
CC(C)OC(=O)c1nnn(-c2nonc2N)c1CSc1ccccn1 | 9.4 | 57.1* | 0.3 | 37.0* | 0.4 | 74.4*
COc1c(Cl)cc(-c2noc(C)c2C(=O)NCCc2ccc(C)cc2)cc1Cl | 2.2 | 39.3 | 1 | 37.3* | 0.6 | -2.3
Cc1cccc(-c2nc(CS(=O)CC(=O)N3CCc4ccccc4C3)c(C)o2)c1 (stereo not given) | -0.2 | 42.0 | 0.9 | 3.2 | 0.6 | 7.0
COCCCNC(=O)CC(NS(=O)(=O)c1ccc(Cl)cc1)c1ccc(OC)cc1 (stereo not given) | -13.7 | -15.9 | 0.5 | 3.0 | 1.2 | 54.9*

Assay outcomes deposited in PubChem BioAssay by several laboratories.
